# Values without a mark were called inactive.
# Compound: C#CCNC(=O)CCSSCCC(=O)NCCc1ccc(C=O)c(C=O)c1
# Test: lysine labeling ratio R10:1 (500 µM / 50 µM probe), SILAC-ABPP in living cells; higher = lower intrinsic lysine reactivity toward the probe, active = 2 or less
# Details: HeLa; probe concentrations 500 vs 50 µM
# Summary of the method: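 R, given per lysine, is the filtered median high-probe/low-probe MS1 peptide ratio, with the median then taken across forward and reverse replicates. Cells were living SILAC light and heavy HeLa cells in PBS at room temperature, labelled with 50 µM or 500 µM of an alkyne-tagged, disulfide-linked lysine probe. The ceiling applied is 20.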
# Chain of UniProt Q6YHK3 (Q6YHK3 whole entry): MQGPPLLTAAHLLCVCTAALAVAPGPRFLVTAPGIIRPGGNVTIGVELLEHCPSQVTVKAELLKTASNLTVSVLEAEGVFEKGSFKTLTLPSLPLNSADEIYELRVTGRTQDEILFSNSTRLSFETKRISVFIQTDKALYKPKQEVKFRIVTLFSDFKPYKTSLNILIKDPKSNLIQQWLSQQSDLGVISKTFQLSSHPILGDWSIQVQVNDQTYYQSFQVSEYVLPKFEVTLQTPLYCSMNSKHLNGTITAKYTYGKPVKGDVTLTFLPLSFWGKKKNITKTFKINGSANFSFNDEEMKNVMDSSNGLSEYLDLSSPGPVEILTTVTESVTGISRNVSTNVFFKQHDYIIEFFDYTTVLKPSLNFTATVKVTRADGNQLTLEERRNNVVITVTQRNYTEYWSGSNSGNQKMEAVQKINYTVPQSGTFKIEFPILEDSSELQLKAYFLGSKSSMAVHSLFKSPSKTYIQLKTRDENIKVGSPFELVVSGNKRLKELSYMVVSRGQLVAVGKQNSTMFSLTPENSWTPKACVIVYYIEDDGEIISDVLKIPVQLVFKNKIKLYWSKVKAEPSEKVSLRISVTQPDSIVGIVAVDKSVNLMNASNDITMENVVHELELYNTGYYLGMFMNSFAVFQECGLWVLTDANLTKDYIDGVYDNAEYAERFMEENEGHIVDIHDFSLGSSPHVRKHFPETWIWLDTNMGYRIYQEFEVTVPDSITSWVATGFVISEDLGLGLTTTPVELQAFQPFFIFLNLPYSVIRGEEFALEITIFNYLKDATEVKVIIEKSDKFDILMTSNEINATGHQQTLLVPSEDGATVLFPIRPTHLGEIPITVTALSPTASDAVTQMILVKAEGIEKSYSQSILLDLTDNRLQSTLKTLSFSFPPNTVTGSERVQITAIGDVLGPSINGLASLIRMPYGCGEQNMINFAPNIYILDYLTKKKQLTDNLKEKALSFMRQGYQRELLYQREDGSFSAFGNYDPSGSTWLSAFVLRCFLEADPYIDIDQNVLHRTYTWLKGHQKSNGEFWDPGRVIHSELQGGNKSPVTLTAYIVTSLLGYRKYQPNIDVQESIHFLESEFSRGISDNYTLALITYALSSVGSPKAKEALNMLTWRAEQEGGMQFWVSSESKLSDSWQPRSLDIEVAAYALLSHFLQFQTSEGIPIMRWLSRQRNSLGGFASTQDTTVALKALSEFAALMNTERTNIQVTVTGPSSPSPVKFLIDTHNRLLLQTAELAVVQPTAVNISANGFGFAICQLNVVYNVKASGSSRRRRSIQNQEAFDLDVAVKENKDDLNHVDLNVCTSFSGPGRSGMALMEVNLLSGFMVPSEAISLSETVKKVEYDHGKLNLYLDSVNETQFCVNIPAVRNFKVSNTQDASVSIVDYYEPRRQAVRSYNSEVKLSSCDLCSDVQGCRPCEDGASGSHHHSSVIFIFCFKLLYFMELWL
# Chain of UniProt P30101 (P30101 whole entry): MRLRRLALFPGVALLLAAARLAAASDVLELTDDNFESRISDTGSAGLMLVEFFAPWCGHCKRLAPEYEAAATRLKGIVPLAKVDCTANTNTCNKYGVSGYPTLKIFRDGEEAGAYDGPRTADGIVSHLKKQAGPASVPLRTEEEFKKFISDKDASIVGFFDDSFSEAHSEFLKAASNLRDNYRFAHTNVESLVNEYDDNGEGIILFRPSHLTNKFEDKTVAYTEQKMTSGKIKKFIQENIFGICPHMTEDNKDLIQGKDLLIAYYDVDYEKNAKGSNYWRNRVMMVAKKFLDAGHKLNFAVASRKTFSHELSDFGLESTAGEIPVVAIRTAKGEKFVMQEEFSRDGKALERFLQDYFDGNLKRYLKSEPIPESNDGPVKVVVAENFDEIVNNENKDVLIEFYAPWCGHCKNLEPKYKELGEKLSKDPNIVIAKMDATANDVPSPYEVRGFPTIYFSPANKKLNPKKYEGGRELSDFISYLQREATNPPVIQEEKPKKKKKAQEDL
# Chain of UniProt Q00839 (Q00839 whole entry): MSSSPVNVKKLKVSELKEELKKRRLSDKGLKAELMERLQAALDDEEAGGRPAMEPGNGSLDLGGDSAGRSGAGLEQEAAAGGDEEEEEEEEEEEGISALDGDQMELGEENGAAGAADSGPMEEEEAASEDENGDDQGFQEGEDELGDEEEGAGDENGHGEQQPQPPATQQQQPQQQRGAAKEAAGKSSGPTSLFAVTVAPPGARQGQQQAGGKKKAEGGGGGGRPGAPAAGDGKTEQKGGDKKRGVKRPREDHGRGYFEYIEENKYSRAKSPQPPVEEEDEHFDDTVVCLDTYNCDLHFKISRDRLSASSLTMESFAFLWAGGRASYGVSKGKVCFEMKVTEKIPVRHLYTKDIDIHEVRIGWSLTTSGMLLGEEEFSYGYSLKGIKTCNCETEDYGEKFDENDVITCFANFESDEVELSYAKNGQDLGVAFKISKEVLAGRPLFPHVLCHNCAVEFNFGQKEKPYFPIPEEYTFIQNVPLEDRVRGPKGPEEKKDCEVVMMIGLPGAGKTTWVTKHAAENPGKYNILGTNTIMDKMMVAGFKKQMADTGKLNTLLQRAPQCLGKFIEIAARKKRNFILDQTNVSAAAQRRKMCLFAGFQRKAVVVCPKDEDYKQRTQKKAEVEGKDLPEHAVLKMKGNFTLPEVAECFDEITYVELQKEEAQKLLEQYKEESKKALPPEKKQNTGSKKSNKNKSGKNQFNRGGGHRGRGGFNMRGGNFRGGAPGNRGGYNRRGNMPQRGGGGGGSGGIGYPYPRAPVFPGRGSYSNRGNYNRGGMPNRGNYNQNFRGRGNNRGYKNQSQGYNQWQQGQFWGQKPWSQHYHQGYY
# Chain of UniProt P01130 (P01130 whole entry): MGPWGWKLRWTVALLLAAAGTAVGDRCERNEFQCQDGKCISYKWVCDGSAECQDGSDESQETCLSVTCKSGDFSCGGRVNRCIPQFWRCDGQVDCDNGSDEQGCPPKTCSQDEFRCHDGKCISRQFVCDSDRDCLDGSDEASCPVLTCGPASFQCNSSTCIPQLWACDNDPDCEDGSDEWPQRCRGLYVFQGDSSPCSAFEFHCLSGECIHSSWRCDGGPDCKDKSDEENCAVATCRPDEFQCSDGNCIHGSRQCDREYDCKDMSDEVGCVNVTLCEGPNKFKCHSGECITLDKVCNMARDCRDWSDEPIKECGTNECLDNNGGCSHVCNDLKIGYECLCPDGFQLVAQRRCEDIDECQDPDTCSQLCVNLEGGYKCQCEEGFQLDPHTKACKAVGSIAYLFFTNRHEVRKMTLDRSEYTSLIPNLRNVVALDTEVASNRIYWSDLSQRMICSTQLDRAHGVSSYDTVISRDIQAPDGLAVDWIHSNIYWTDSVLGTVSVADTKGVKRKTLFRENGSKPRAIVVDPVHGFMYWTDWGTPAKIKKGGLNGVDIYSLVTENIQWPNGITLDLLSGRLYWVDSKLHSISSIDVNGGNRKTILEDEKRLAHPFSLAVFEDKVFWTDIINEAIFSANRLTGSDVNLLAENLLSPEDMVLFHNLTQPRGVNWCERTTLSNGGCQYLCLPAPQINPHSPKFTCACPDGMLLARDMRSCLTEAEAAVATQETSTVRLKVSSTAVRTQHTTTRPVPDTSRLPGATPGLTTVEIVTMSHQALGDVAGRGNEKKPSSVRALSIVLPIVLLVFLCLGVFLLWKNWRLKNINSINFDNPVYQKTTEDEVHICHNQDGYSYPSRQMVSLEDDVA
# Chain of UniProt P09496 (P09496 whole entry): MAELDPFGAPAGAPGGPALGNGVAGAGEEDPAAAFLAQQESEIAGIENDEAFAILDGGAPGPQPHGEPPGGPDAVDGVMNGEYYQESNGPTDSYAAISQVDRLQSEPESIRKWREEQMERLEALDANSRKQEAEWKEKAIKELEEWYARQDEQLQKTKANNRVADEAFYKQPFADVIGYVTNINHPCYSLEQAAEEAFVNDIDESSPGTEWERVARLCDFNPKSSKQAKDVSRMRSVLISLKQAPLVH
# Chain of UniProt O43707 (O43707 whole entry): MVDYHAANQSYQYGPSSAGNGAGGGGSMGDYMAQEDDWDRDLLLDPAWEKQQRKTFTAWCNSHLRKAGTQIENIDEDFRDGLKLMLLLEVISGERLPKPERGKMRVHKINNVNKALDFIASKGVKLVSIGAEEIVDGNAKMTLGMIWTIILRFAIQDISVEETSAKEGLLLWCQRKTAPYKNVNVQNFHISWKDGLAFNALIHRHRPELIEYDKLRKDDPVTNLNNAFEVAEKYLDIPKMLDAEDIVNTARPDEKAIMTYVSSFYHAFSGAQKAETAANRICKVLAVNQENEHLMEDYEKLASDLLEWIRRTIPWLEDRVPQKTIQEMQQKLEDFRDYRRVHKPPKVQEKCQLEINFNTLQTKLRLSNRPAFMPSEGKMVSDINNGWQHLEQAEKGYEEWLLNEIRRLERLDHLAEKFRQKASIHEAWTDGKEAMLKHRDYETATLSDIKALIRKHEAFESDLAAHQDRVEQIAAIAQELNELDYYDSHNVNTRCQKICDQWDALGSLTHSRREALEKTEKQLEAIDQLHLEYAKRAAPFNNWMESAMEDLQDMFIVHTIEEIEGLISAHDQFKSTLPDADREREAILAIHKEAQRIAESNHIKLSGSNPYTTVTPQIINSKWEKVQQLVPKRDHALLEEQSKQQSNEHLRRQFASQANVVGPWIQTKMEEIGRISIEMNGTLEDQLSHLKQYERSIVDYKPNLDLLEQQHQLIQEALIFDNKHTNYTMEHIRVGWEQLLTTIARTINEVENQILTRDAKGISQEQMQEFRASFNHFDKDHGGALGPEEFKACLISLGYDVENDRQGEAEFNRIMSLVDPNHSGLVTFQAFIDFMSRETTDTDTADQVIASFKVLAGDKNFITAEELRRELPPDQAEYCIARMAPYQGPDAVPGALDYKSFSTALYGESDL
# Chain of UniProt P27348 (P27348 whole entry): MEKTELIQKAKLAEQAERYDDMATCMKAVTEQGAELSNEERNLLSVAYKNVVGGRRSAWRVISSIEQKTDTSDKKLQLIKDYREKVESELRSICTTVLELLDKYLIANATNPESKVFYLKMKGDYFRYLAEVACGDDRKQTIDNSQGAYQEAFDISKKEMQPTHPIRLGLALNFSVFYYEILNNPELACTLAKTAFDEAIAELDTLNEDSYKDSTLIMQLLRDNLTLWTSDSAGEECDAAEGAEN
row,Target,lysine labeling ratio R10:1
1,PDIA3 (lysine site: K433) (UniProt P30101),2.21
2,L1CAM (lysine site: K144) (UniProt P32004),1.09 (active)
3,ACTN4 (lysine site: K760) (UniProt O43707),4.05
4,LRP1 (lysine site: K458) (UniProt Q07954),2.56
5,ARL6IP5 (lysine site: K158) (UniProt O75915),2.7
6,SLC39A10 (lysine site: K317) (UniProt Q9ULF5),6.58
7,TGFBI (lysine site: K53) (UniProt Q15582),1.28 (active)
8,LAMB1 (lysine site: K158) (UniProt P07942),1.78 (active)
9,ANXA2 (lysine site: K204) (UniProt P07355),7.37
10,HSP90B1 (lysine site: K142) (UniProt P14625),2.93
11,UniProt P06576 (lysine site: K264),4.08
12,HSPA9 (lysine site: K143) (UniProt P38646),2.54
13,LDLR (lysine site: K518) (UniProt P01130),1.72 (active)
14,KRT18 (lysine site: K417) (UniProt P05783),10.9
15,NECTIN3 (lysine site: K255) (UniProt Q9NQS3),4.2
16,UniProt Q14696 (lysine site: K222),3.35
17,FLNB (lysine site: K1425) (UniProt O75369),3.67
18,RPS19 (lysine site: K97) (UniProt P39019),1.48 (active)
19,MCAM (lysine site: K217) (UniProt P43121),2.14
20,PDIA3 (lysine site: K104) (UniProt P30101),1.07 (active)

row,Target,lysine labeling ratio R10:1
1,CLTA (lysine site: K141) (UniProt P09496),2.25
2,LAMC1 (lysine site: K1425) (UniProt P11047),2.54
3,CD109 (lysine site: K1105) (UniProt Q6YHK3),1.09 (active)
4,MSN (lysine site: K538) (UniProt P26038),4.98
5,UniProt P62913 (lysine site: K178),3.2
6,UniProt P23352 (lysine site: K279),3.78
7,CTNNA1 (lysine site: K748) (UniProt P35221),2.15
8,ITGA5 (lysine site: K910) (UniProt P08648),3.88
9,HNRNPA1 (lysine site: K350) (UniProt P09651),3.42
10,TXNRD1 (lysine site: K405) (UniProt Q16881),5.51
11,HSPA8 (lysine site: K246) (UniProt P11142),1.78 (active)
12,ATP1B1 (lysine site: K134) (UniProt P05026),6.75
13,YWHAQ (lysine site: K85) (UniProt P27348),4.79
14,RPS2 (lysine site: K275) (UniProt P15880),1.57 (active)
15,RPS27A (lysine site: K113) (UniProt P62979),1.38 (active)
16,CD109 (lysine site: K86) (UniProt Q6YHK3),1.68 (active)
17,HNRNPU (lysine site: K265) (UniProt Q00839),2.4
18,FLOT1 (lysine site: K54) (UniProt O75955),0.737 (active)
19,UniProt P62805 (lysine site: K32),7.5
20,THBS1 (lysine site: K300) (UniProt P07996),2.22
